Source: PubChem BioAssay
Mac1 fbg enh = enhancers of CD11b/CD18 adhesion to fibrinogen, primary screen, K562 cells, luminescence | ATPlite luminescence | activation, % at 10 µM | 93,000 compounds, 0.07% hits | AID 1499, 2009;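 active means 10 µM primary screen giving 50% or more activity, confirmed by 40% or more on retest at that dose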
CYP2C19 activ = human CYP2C19 activators, primary screen, biochemical, luminescence. Cytochrome P450 2C19 (Homo sapiens), P33261. recombinant CYP2C19, luciferin-H EGE luminescence; active compounds read high; 0 = fully inhibited enzyme, 1 = untreated enzyme. activation factor at 5 µM. 96,000 tested, under 10 active. AID 1025, 2008;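 active means activation factor of at least 2 at 5 µM in the primary screen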
CYP2C9 activ = human CYP2C9 activators, primary screen, biochemical, luminescence; Cytochrome P450 2C9 (Homo sapiens), P11712; recombinant CYP2C9, luciferin-H conversion; active compounds read high; factor 1 = untreated enzyme, 0 = blocked; activation factor at 5 µM; 96,000 compounds, 1.4% hits; AID 1024, 2008;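 active means activation factor of 2 or more for CYP2C9 at a 5 µM dose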
CD11b adhes inh = inhibitors of CD11b/CD18 adhesion to fibrinogen, primary screen, K562 cells, luminescence; ATPlite luminescence; Mn2+ added to activate the integrin; AID 1497, 2009; inhibition, % at 10 µM; 93,000 compounds, 0.54% hits;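 active means primary inhibition of 50% or more at 10 µM, then 40% or more on retest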
CYP2C9 inhib = blockers of cytochrome P450 2C9 activity – biochemical, luminescence, ADME assay, primary screen; P11712; CYP2C9 Supersomes, luciferin-H conversion; inhibition, % at 5 µM; 96,000 compounds, 20% hits;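 active means blocking of liver enzyme CYP2C9 beyond about 50% at 5 µM, limit read from the data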
CYP2C19 inh = blockers of cytochrome P450 2C19 activity – biochemical, luminescence, ADME assay, primary screen; P33261; CYP2C19 Supersomes, luciferin-H EGE luminescence, 30 min; inhibition, % at 5 µM; 96,000 compounds, 21% hits;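 active means CYP2C19 inhibition above a set limit at 5 µM in the primary screen, cut at about 50% in these data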
Each line names hits and unclear results; the compound was inactive in the other large screens. Only some compounds are listed: those with a hit (about 28% of all), similar ones and a draw of the others.

C/C(=N/Oc1nc(C)cc(C)n1)c1ccc(Br)cc1	CYP2C19 inh 52.9
O=C(CSCc1cccc(Br)c1)N1CCOCC1	CYP2C19 inh 71
COC(=O)c1ccc(CSc2nnc3ccccn23)o1	CYP2C19 inh 52
NC(=O)C1(N2CCCCC2)CCN(Cc2nc3ccccc3c(=O)[nH]2)CC1	none
Cc1ccc(NC(=S)N2CCC(c3nc4ccccc4s3)CC2)cc1	CYP2C9 inhib 57
CCCCOc1cccc(-c2nnc(NC(=O)CSc3ccc(C)cc3)s2)c1	none (no result: CYP2C19 activ, CYP2C9 activ, CYP2C9 inhib, CYP2C19 inh)
O=C(CCCC(=O)N1CCc2ccccc21)N1CCc2ccccc21	none
COc1cc(C(=O)n2nc(C)cc2C)cc(OC)c1OC	none
COC(=O)CC(NS(=O)(=O)c1cccs1)c1cccc2ccccc12 (centres undefined)	CYP2C19 inh 100.3
CCSc1nnc(NC(=O)c2nn(C(C)C)c(=O)c3ccccc23)s1	none
Cc1ccc(C)c(NC(=O)Cn2nnc(C(=O)NCc3cccs3)c2N)c1	none (no result: Mac1 fbg enh, CD11b adhes inh)
Cc1nc2c(-c3ccc(F)cc3)c(C)nn2c(C)c1CCC(=O)N1CCN(c2ccccc2)CC1	CYP2C9 inhib 56, CYP2C19 inh 50
CCCCN(CC)C(=O)c1ccc(Cl)c(Cl)c1	CYP2C19 inh 84
O=C(Nc1nn[nH]n1)C12CC3CC(CC(C3)C1)C2	none
CCOc1ccc(-c2[nH]nc3c2C(c2ccc4c(c2)OCO4)C(C#N)=C(N)O3)cc1OC (centres undefined)	none
CCN(CCCNC(=O)CC(C(=O)N1CCc2ccccc21)n1ccnc1)c1ccccc1 (centres undefined)	CYP2C19 inh 94
CCn1c(COc2ccc(Cl)cc2)nnc1SCc1nc2ccccc2[nH]1	none
CC1CCN(C(=O)CN(C2CCCCC2)S(C)(=O)=O)CC1	none
COc1ccc(Nc2nnc(SCc3cc([N+](=O)[O-])cc4c3OCOC4)s2)cc1	CYP2C9 inhib 94
Cn1c(=O)n(C)c2cc(NS(C)(=O)=O)ccc21	none
CC(C)(C)OC(=O)N[C@@H](Cc1ccccc1)c1nnc(SCC(=O)O)o1	CYP2C9 inhib 56
COc1ccccc1/C=N/n1c(C)nnc1-n1nc(C)cc1C	none
Cc1ccccc1Oc1ncnc2sccc12	none (no result: Mac1 fbg enh, CD11b adhes inh)
O=c1cc(CN2CCC3(CC2)OCCO3)c2c(ccc3ccccc32)o1	CYP2C19 inh 78
COC(=O)CN(Cc1ccccc1)S(=O)(=O)c1ccc(OC)c(OC)c1	CYP2C19 inh 57
CS(=O)(=O)N1CCCC(C(=O)N2CCc3ccccc3C2)C1 (centres undefined)	none
COCCCNC(=O)/C(=C\c1cccn1C)NC(=O)c1cccs1	none (no result: CYP2C19 activ, CYP2C9 activ, CYP2C9 inhib, CYP2C19 inh)
O=C1CCC(/C=C/c2ccccc2)=NN1Cc1ccc(Cl)c(Cl)c1	CYP2C9 inhib 73.4
c1ccc(-n2nnnc2-n2nnc3ccccc32)cc1	CYP2C19 inh 94
CCc1nnc(NC(=O)CSc2nc3c(cc2C#N)CCC3)s1	none
CCCCN1c2cc(C)c(O)cc2C(C(=O)OCC)C1C (centres undefined)	CYP2C19 inh 59.3
Cc1c(C(=O)NN)nc2ccccn12	none (no result: CYP2C19 activ, CYP2C9 activ, CYP2C9 inhib, CYP2C19 inh)
Cn1nc(-c2ccc(OCC(N)=O)cc2)c2ccccc2c1=O	CYP2C9 inhib 60.9
CCOC(=O)c1cc(Br)c(=O)n2ccccc12	none (no result: Mac1 fbg enh, CD11b adhes inh)
O=C(COc1ccc(Cl)cc1)Nc1ccc2oc(-c3ccncc3)nc2c1	CYP2C9 inhib 62, CYP2C19 inh 52
O=C(Nc1ccccc1C(=O)O)c1cccc(NC(=O)c2ccc(Br)o2)c1	CYP2C9 inhib 91
O=C(CC1OC(=O)c2ccccc21)c1ccco1 (centres undefined)	none
CCOC(=O)N1CCN(Cc2nc3c(c(=O)[nH]c(=O)n3C)n2Cc2ccccc2C)CC1	none (no result: Mac1 fbg enh, CD11b adhes inh)
CCOC(=O)c1nnn(-c2nonc2N)c1CN(CC)c1ccccc1	CYP2C9 inhib 89, CYP2C19 inh 99
Cc1cccc(C)c1-n1nnnc1SCSc1nnnn1-c1c(C)cccc1C	CYP2C9 inhib 77
O=C(CN1CCOCC1)Nc1scc(-c2ccccc2)c1C(=O)N1CCOCC1	none
O=C(O)c1ccc(NC(CSCc2cccc(F)c2)C(=O)O)c([N+](=O)[O-])c1 (centres undefined)	CYP2C9 inhib 61.9
CCOC(=O)C(=O)/C(C#N)=C/Nc1ccc(F)cc1	none
CCN(CC)S(=O)(=O)c1cc(C(=O)OCC(=O)Nc2cccc(C)c2C)ccc1F	none (no result: CYP2C19 activ, CYP2C9 activ, CYP2C9 inhib, CYP2C19 inh)
O=C(c1cccs1)N1CCN(C/C=C/c2ccccc2)CC1	CYP2C9 inhib 52, CYP2C19 inh 60
CCN(c1ccccc1)S(=O)(=O)c1ccc(OC)c(OC)c1	CYP2C19 inh 56.3
Cc1cc(Cl)ccc1OCCCC(=O)NCC1CCCO1 (centres undefined)	CYP2C9 activ 2.3
Cc1cccc(NCCNc2cccc(C)c2)c1	none (no result: Mac1 fbg enh, CD11b adhes inh)
COC(=O)c1sc(NC(=O)Cc2cccs2)nc1C	CYP2C9 inhib 57
Cc1ccc(C)c2c3c([nH]c12)-c1nonc1CC3	none
COC(=O)C(NC=O)C(O)(Cc1ccccc1)C(F)(F)F (centres undefined)	CYP2C19 inh 57
COc1ccc(OC)c(NC(=O)CNC(=O)c2cccs2)c1	CYP2C19 inh 54
CCNc1nc(NCC)nc(Oc2ccc(N)cc2)n1	none
CCC(=O)NC1(C(F)(F)F)C(=O)NC(C)=C1C#N (centres undefined)	none
c1ccc(SCc2nc3ccccc3[nH]2)cc1	CYP2C19 inh 90 (no result: Mac1 fbg enh, CD11b adhes inh)
CC1(C)Cc2c(sc3nc(-c4ccccc4Cl)n(N)c(=O)c23)CO1	none
OC(Cn1cccn1)c1ccccc1 (centres undefined)	none
Cc1cc(-c2nnc3sc(C4CCCCC4)nn23)n[nH]1	CYP2C19 inh 73
